# According to publication PMC7862700, “An all-to-all approach to the identification of sequence-specific readers for epigenetic DNA modifications on cytosine”:
# Key:
# Assay in all cases: DAPPL (digital affinity profiling via proximity ligation, sequencing); 10 mM Tris-HCl pH 7.5, 50 mM NaCl, 1 mM DTT, 4% glycerol, room temperature, 30 min; GST-TFs on glutathione beads, 16-mer random dsDNA library, 0.1% formaldehyde crosslink after washing; high values mean tight binding
# SPIB = SPIB (Homo sapiens, UniProt Q01892 1-262); conditions: protein: recombinant; tags: N-terminal GST; dsDNA, one strand shown
# Chain of SPIB (Q01892 whole entry, the tested form may be a part): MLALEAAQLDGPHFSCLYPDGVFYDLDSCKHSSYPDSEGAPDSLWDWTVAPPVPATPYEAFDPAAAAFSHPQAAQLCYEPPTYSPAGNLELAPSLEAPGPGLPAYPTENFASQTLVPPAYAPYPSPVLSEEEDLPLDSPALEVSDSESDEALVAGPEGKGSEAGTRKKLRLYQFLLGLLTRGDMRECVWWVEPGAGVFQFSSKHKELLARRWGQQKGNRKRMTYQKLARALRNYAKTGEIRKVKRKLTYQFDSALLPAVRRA
# Outline: (§1)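 After expression in yeast as GST fusions, human transcription factors were bound to glutathione beads, DNA-barcoded and mixed with a tag-only sample. The pools were incubated with 200 nmole of a 16-mer random double-stranded DNA library in Tris/NaCl/DTT/glycerol buffer (30 min, room temperature), washed and crosslinked with 0.1% formaldehyde. Proximity ligation with BsaI/T4 ligase ran for 1 h at 37 °C, before PCR amplification and sequencing on an Illumina NextSeq500. Binding signal is a hexamer's read frequency for a factor divided by its frequency for the tag-only sample.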
# HSF1 = HSF1 (Homo sapiens, UniProt Q00613 1-529); conditions: protein: recombinant; tags: N-terminal GST; chain copies: 3; dsDNA, one strand shown
# Chain of HSF1 (Q00613 whole entry): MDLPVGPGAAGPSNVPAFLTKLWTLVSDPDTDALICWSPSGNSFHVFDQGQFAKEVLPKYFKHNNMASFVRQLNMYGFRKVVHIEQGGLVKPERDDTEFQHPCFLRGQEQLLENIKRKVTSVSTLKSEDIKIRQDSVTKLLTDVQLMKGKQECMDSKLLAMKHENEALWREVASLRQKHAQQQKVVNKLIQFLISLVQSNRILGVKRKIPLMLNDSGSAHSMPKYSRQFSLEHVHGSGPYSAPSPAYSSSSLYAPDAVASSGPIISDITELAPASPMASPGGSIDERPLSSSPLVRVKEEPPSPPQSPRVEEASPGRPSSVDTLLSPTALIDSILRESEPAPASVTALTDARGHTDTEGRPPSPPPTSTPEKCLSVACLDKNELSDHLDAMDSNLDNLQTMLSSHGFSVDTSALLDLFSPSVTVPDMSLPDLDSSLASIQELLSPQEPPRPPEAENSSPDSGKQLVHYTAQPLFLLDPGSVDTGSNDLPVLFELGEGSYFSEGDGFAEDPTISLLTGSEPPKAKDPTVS
# Outline: as §1
# SPIC = biological target: T1, SPIC (Homo sapiens, UniProt Q8N5J4 1-248); conditions: protein: recombinant; tags: N-terminal GST; dsDNA, one strand shown
# T1 sequence: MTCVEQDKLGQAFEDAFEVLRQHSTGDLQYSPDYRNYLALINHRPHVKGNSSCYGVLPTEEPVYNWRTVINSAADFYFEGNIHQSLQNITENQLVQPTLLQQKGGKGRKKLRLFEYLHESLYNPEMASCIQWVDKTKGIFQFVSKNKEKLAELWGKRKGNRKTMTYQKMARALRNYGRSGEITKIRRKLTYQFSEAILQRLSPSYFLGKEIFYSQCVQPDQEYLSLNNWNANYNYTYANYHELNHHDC
# Outline: as §1
# ELF4 = ELF4 (Homo sapiens, UniProt Q99607 1-663); conditions: protein: recombinant; tags: N-terminal GST; dsDNA, one strand shown
# Chain of ELF4 (Q99607 whole entry): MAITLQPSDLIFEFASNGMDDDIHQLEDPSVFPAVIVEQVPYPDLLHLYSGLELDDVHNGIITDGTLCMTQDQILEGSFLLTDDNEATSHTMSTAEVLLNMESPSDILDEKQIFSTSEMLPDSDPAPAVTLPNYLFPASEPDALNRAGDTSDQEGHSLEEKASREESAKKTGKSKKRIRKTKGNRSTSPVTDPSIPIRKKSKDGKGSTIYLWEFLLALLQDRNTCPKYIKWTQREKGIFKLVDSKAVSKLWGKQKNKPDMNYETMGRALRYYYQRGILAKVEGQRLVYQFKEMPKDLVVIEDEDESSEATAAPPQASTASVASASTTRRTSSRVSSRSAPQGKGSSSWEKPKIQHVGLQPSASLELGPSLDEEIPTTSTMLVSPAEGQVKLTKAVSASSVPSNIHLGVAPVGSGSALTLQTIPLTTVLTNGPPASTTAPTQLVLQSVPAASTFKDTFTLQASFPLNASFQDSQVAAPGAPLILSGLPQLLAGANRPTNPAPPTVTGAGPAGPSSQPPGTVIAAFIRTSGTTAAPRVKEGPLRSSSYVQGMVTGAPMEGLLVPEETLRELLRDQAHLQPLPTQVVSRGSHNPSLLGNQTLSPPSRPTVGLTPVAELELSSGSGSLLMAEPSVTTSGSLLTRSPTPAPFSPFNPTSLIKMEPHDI
# Outline: as §1
# ETV2 = biological target: T2, ETV2 (Homo sapiens, UniProt O00321 1-342); conditions: protein: recombinant; tags: N-terminal GST; dsDNA, one strand shown
# T2 sequence: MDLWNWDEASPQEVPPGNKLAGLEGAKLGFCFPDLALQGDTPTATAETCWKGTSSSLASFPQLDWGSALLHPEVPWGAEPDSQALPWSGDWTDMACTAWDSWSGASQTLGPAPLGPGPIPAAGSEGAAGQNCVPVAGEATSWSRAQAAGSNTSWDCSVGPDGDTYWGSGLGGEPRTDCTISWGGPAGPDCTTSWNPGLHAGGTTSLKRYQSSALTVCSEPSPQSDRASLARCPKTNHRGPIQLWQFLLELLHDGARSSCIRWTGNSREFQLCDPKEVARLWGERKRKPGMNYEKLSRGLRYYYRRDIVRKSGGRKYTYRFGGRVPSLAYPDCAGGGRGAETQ
# Outline: as §1
# ELF3 = biological target: T3, ELF3 (Homo sapiens, UniProt P78545 1-371); conditions: protein: recombinant; tags: N-terminal GST; dsDNA, one strand shown
# T3 sequence: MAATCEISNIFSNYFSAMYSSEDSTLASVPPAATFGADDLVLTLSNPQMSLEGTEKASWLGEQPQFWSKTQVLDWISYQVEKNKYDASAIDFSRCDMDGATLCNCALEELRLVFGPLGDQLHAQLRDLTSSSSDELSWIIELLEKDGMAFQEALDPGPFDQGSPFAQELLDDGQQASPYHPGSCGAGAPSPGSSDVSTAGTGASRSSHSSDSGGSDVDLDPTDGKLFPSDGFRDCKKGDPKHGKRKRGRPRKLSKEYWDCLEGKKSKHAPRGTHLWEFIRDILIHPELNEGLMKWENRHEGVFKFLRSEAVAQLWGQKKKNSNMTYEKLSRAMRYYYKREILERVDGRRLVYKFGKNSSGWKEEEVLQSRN
# Outline: as §1
# CRX = CRX (Homo sapiens, UniProt O43186 1-299); conditions: protein: recombinant; tags: N-terminal GST; dsDNA, one strand shown
# Chain of CRX (O43186 whole entry): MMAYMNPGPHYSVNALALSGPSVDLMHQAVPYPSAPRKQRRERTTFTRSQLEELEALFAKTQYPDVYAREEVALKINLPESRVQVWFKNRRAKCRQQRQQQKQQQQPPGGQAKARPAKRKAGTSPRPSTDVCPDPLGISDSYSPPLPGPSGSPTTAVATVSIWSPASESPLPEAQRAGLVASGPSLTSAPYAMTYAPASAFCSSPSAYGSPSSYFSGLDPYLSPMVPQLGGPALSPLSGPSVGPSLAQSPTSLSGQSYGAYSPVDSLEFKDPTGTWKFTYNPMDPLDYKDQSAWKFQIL
# Outline: as §1
# ETV1 = ETV1 (Homo sapiens, UniProt P50549 1-477); conditions: protein: recombinant; tags: N-terminal GST; dsDNA, one strand shown
# Chain of ETV1 (P50549 whole entry): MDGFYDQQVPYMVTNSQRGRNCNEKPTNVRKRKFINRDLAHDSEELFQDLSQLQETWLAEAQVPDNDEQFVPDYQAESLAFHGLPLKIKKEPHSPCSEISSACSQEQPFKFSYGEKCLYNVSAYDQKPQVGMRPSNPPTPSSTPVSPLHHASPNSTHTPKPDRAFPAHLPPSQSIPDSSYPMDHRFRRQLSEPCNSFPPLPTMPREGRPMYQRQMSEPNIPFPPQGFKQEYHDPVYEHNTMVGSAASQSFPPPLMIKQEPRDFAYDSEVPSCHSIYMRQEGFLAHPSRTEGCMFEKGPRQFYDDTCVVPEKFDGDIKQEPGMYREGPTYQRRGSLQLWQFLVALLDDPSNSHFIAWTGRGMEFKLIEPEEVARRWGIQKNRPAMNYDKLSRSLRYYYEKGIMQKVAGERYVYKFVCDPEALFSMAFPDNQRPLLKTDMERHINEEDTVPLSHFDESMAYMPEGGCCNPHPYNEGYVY
# Outline: as §1
# ETV3L = biological target: T4, ETV3L (Homo sapiens, UniProt Q6ZN32 1-361); conditions: protein: recombinant; tags: N-terminal GST; dsDNA, one strand shown
# T4 sequence: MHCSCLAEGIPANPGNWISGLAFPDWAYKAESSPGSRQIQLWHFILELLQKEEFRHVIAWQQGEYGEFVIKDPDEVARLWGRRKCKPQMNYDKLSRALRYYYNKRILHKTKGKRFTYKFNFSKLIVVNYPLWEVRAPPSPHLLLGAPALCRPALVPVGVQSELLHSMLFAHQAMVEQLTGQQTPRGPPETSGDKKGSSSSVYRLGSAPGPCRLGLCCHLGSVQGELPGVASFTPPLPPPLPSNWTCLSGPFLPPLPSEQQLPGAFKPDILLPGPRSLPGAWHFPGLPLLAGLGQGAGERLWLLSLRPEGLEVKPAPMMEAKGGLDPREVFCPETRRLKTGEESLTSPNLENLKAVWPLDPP
# Outline: as §1
# ETS2 = biological target: T5, ETS2 (Homo sapiens, UniProt P15036 1-469); conditions: protein: recombinant; tags: N-terminal GST; dsDNA, one strand shown
# T5 sequence: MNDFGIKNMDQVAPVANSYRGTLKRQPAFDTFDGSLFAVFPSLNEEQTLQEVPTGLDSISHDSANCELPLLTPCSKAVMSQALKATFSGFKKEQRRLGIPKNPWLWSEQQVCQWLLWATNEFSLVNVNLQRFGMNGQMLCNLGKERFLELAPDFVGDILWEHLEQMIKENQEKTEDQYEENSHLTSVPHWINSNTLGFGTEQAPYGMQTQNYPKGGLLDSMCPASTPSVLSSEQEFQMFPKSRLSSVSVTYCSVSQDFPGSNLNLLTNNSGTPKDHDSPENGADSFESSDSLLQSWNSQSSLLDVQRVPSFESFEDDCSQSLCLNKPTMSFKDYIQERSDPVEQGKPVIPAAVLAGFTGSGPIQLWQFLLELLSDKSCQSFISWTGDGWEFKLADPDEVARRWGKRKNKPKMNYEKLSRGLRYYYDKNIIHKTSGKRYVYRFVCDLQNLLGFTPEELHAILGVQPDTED
# Outline: as §1
# SPDEF = biological target: T6, SPDEF (Homo sapiens, UniProt O95238 1-335); conditions: protein: recombinant; tags: N-terminal GST; dsDNA, one strand shown
# T6 sequence: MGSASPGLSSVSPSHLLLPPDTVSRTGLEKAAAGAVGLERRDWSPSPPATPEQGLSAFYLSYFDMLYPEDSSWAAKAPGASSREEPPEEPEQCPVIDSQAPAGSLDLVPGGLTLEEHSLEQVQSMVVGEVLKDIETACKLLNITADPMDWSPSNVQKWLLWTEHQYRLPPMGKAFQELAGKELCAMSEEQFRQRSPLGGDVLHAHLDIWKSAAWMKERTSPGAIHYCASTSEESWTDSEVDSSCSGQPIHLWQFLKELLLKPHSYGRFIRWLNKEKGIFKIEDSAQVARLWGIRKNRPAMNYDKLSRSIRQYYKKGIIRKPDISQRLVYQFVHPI
# Outline: as §1
# ETV7 = biological target: T7, ETV7 (Homo sapiens, UniProt Q9Y603 1-341); conditions: protein: recombinant; tags: N-terminal GST; dsDNA, one strand shown
# T7 sequence: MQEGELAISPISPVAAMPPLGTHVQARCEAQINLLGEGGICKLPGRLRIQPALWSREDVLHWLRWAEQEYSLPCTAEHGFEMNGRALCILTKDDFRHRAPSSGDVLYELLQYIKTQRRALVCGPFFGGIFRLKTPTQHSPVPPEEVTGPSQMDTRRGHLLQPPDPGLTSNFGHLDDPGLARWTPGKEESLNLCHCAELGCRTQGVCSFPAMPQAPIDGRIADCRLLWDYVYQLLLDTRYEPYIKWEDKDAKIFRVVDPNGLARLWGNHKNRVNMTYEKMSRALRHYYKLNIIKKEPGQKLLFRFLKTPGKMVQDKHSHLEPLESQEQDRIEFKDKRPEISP
# Outline: as §1
# ETV3 = biological target: T8, ETV3 (Homo sapiens, UniProt P41162-2 1-143); conditions: protein: recombinant; tags: N-terminal GST; dsDNA, one strand shown
# T8 sequence: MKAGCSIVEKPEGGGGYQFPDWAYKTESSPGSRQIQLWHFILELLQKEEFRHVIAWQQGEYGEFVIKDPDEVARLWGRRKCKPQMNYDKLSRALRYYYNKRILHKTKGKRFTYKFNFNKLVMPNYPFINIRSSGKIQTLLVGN
# Outline: as §1
# ELK4 = biological target: T9, ELK4 (Homo sapiens, UniProt P28324-2 1-405); conditions: protein: recombinant; tags: N-terminal GST; dsDNA, one strand shown
# T9 sequence: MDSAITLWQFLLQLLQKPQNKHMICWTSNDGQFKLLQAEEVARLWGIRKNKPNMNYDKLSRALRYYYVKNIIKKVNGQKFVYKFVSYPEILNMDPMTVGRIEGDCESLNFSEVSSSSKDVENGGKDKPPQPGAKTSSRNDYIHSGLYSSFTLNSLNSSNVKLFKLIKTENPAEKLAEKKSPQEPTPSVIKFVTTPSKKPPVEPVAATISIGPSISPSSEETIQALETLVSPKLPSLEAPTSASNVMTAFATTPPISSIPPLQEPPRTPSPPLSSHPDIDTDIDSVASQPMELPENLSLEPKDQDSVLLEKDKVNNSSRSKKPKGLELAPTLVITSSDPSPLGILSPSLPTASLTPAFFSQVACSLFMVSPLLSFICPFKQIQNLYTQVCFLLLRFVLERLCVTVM
# Outline: as §1
sequence,measurement,setting,value
GATTCG,binding signal,SPIB,"1.04 fold enrichment (6-mer frequency, TF over GST control)"
same,binding signal,HSF1,"1.23 fold enrichment (6-mer frequency, TF over GST control)"
same,binding signal,SPIC,"1.16 fold enrichment (6-mer frequency, TF over GST control)"
same,binding signal,ELF4,"1.05 fold enrichment (6-mer frequency, TF over GST control)"
same,binding signal,ETV2,"1.02 fold enrichment (6-mer frequency, TF over GST control)"
same,binding signal,ELF3,"1.09 fold enrichment (6-mer frequency, TF over GST control)"
same,binding signal,CRX,"1.06 fold enrichment (6-mer frequency, TF over GST control)"
same,binding signal,ETV1,"1.03 fold enrichment (6-mer frequency, TF over GST control)"
same,binding signal,ETV3L,"1.06 fold enrichment (6-mer frequency, TF over GST control)"
same,binding signal,ETS2,"1 fold enrichment (6-mer frequency, TF over GST control)"
same,binding signal,SPDEF,"1 fold enrichment (6-mer frequency, TF over GST control)"
same,binding signal,ETV7,"1.01 fold enrichment (6-mer frequency, TF over GST control)"
same,binding signal,ETV3,"1 fold enrichment (6-mer frequency, TF over GST control)"
GATGGA,binding signal,HSF1,"1.1 fold enrichment (6-mer frequency, TF over GST control)"
same,binding signal,SPIC,"1.22 fold enrichment (6-mer frequency, TF over GST control)"
same,binding signal,ELK4,"1.04 fold enrichment (6-mer frequency, TF over GST control)"
same,binding signal,ETV2,"1.02 fold enrichment (6-mer frequency, TF over GST control)"
